The source of these data is PubChem BioAssay (EPA / NIEHS).

Results filed as inconclusive are left out. Some structures have more than one record in an assay (separate samples or runs), and their calls can disagree. Active and inactive are the calls of the source. Rule for the calls, unless noted: active = hit-call score of the fitted dose curve at least 0.9, where 1 is the maximum; inactive = score below 0.9.

A short description of test [1]: ATG_M_06_TRANS: Attagene TRANS-FACTORIAL HepG2 Assay for M06 Transcription Factor (Internal Marker) (AID 2282983; active = hit-call score of the fitted dose curve at least 0.9, where 1 is the maximum). The following applies: HepG2 Attagene TRANS M06 internal marker reporter. An outline of the steps: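 Read-out: fluorescent reporter cDNA fragments resolved by capillary electrophoresis after RT-PCR and HpaI cut. Source cells were HepG2 carrying transfected multi-reporter GAL4 constructs, dosed 24 h. Increase over DMSO control analysed.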

Test [2] is described as follows: ATG_M_32_TRANS: Attagene TRANS-FACTORIAL HepG2 Assay for M32 Transcription Factor (Internal Marker) (AID 2282984; active = hit-call score of the fitted dose curve at least 0.9, where 1 is the maximum;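 note: transcript level of a background control reporter unit measured by RT-PCR and capillary electrophoresis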). As to conditions: HepG2 Attagene TRANS M32 internal marker reporter. An outline of the steps:
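Internal-marker readout from a multiplexed transcription reporter panel. HepG2 cells were transfected with GAL4-UAS reporter units, treated 24 hours, and reporter transcript levels determined by fluorescence after RT-PCR and capillary separation.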

For test [3], the target named is Nuclear receptor subfamily 4 group A member 2 (Homo sapiens) (UniProt P43354). The test can be described thus: ATG_NURR1_TRANS: Attagene TRANS-FACTORIAL HepG2 Assay for human Nuclear Receptor Related Protein 1 (NURR1) (AID 2282985; active = hit-call score of the fitted dose curve at least 0.9, where 1 is the maximum). The following applies: HepG2 Attagene TRANS reporter, mRNA readout. Put shortly:
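Endpoint: reporter mRNA increase relative to DMSO. HepG2 cells transfected with reporter units, treated 24 h; RNA processed by RT-PCR, labelling, HpaI digestion and capillary electrophoresis.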

Test [4] addresses Transcriptional activator Myb (Homo sapiens) (UniProt P10242). Kind of test: ATG_Myb_CIS: Attagene CIS-FACTORIAL HepG2 Assay for human Myeloblastosis (Myb) Proto-Oncogene Transcription Factor (AID 2282986). As to conditions: HepG2 Attagene CIS-FACTORIAL Myb reporter transcription; actives raise or lower the signal. Put shortly:
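Fluorescence signals from capillary electrophoresis of RT-PCR-amplified reporter cDNA give the read-out. Cells: HepG2 transfected with multiple cis-regulated reporter units. Exposure lasts 24 hours; DMSO defines baseline for gain or loss of signal.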

For test [5], the target named is Nuclear respiratory factor 1 (Homo sapiens) (UniProt Q16656). Kind of test: ATG_NRF1_CIS: Attagene CIS-FACTORIAL HepG2 Assay for human Nuclear Respiratory Factor 1 (NRF1) Orphan Gene (AID 2282987). The following applies: HepG2 NRF1 cis-element reporter, Attagene multiplex; actives raise or lower the signal. Put shortly:
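Transcriptional reporter readout, one component of a 52-endpoint multiplexed HepG2 panel. Exposure 24 h; mRNA detected via RT-PCR and fluorescent capillary electrophoresis; fitting in both directions against DMSO.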

Test [6] can be described thus: ATG_NFI_CIS: Attagene CIS-FACTORIAL HepG2 Assay for human Nuclear Factor I (NFI) (AID 2282989). As to conditions: HepG2 cis-regulatory reporter, NFI response element transcription; actives raise or lower the signal. Put shortly:
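Multiplexed cis-reporter system in human HepG2 cells reports native TF activity as reporter mRNA induction 24 h post-dose. Fragments labelled with 6-FAM, HpaI-digested and resolved by capillary electrophoresis; activity fitted both directions versus DMSO.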

Test [7] has as its target Myc proto-oncogene protein (Homo sapiens) (UniProt P01106). Kind of test: ATG_Myc_CIS: Attagene CIS-FACTORIAL HepG2 Assay for human Myelocytomatosis (Myc) Proto-Oncogene Transcription Factor (AID 2282990). The following applies: HepG2, Attagene cis-reporter transcription factor activity; actives raise or lower the signal. An outline of the steps: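 Transiently transfected HepG2 cells bearing cis-promoter reporter units for endogenous transcription factors; 24 h exposure. Reporter mRNA measured by RT-PCR, 6-FAM primer extension, HpaI cut and capillary electrophoresis; bidirectional fit relative to DMSO.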

Test [8] in a line: ATG_NF_kB_CIS: Attagene CIS-FACTORIAL HepG2 Assay for human Nuclear Factor Kappa B (NF-kB) (AID 2282991). The following applies: HepG2 Attagene cis-factorial NF-kB reporter mRNA; actives raise or lower the signal. Put shortly: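 HepG2, transient multi-reporter transfection, cis promoter elements (endogenous TFs). 24 h exposure. Total RNA → RT → PCR → 6-FAM label → HpaI → CE. Gain/loss vs DMSO.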

Test [9] is described as follows: ATG_NRF2_ARE_CIS: Attagene CIS-FACTORIAL HepG2 Assay for human Nuclear Factor Erythroid 2 Related Factor 2 (NFR2) response to Antioxidant Response Elements (ARE) (AID 2282992).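 For AC50: reporter mRNA level measured by RT-PCR and capillary electrophoresis fluorescence.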 The following applies: HepG2 Attagene ARE/NRF2 reporter, transcription factor activity; actives raise or lower the signal. Put shortly: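 Endogenous transcription factor activity in human liver HepG2 cells is tracked via a cis-element-driven reporter within a multiplexed set. mRNA induction is read by RT-PCR and capillary electrophoresis after 24 h, with DMSO as baseline.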

Test [10] can be described thus: ATG_Oct_MLP_CIS: Attagene CIS-FACTORIAL HepG2 Assay for human Octamer-Binding Transcription Factor (Oct) (AID 2282993). The following applies: HepG2 Attagene cis-factorial Oct reporter, mRNA; actives raise or lower the signal. An outline of the steps: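 After 24 h compound exposure, transfected HepG2 cells were lysed for total RNA; reporter-specific cDNA was PCR-amplified, fluorescently labelled and sized by capillary electrophoresis. Bidirectional curve fitting used DMSO as baseline.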

For test [11], the target named is Hepatocyte nuclear factor 4-alpha (Homo sapiens) (UniProt P41235). The test can be described thus: ATG_HNF4a_TRANS: Attagene TRANS-FACTORIAL HepG2 Assay for human Hepatocyte Nuclear Factor 4 alpha (HNF4a) (AID 2282982; active = hit-call score of the fitted dose curve at least 0.9, where 1 is the maximum). As to conditions: HepG2 HNF4a transactivation reporter, mRNA readout. Put shortly: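 Endpoint reflects transcriptional activation of a GAL4-UAS reporter by an HNF4a-GAL4 chimera in transfected HepG2 cells, 24 h post-dosing. Fluorescence from RT-PCR products separated by capillary electrophoresis; DMSO baseline.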
Hepatocyte nuclear factor 4-alpha (Homo sapiens), sequence (P41235 whole entry, looked up, the tested form may be a part): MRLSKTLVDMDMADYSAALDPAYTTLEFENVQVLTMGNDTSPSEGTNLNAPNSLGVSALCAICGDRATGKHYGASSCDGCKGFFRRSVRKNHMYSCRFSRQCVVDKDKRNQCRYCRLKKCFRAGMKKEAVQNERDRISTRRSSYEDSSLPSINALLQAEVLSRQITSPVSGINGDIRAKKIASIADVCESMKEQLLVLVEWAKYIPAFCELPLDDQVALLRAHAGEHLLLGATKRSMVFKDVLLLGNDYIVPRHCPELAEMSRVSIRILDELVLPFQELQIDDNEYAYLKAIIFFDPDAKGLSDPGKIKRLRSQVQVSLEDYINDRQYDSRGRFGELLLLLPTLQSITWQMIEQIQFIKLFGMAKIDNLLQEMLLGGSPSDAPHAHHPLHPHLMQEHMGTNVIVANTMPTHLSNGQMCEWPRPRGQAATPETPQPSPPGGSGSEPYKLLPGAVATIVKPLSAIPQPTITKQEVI

Test [12] deals with Cellular tumor antigen p53 (Homo sapiens) (UniProt P04637). Kind of test: ATG_p53_CIS: Attagene CIS-FACTORIAL HepG2 Assay for human p53 Transcription Factor (AID 2282994). As to conditions: HepG2 p53 cis-element reporter, Attagene mRNA; actives raise or lower the signal. Put shortly: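 Steps: transfect HepG2 with multiplexed cis reporter constructs; dose chemicals 24 h; extract RNA, reverse-transcribe, PCR-amplify reporter sequences; FAM-label, HpaI-digest, resolve fragments by CE. Activity fitted both directions relative to DMSO.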
Cellular tumor antigen p53 (Homo sapiens), sequence (P04637 whole entry, looked up, the tested form may be a part): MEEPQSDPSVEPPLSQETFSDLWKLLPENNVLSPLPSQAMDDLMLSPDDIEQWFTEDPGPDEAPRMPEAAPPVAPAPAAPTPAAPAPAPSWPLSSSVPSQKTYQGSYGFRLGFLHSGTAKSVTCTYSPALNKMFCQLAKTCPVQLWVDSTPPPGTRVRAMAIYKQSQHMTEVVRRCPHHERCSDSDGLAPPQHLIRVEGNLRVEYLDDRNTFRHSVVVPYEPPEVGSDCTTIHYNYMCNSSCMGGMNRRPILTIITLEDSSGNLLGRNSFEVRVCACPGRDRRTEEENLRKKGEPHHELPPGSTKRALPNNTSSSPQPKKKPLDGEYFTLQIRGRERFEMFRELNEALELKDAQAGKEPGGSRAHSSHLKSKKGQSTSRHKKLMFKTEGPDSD

The nature of test [13]: BSK_3C_TissueFactor: BioMAP Diversity Plus: 3C Assay for Tissue Factor Biomarker Activity (AID 2282997). As to conditions: BioMAP 3C HUVEC, tissue factor biomarker readout; actives raise or lower the signal. Put shortly: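 HUVEC, 3C system, 24 h post-dose; Tissue Factor by ELISA; bidirectional fit vs DMSO baseline.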
Test [14] is described as follows: BSK_3C_uPAR: BioMAP Diversity Plus: 3C Assay for Urokinase-type plasminogen activator receptor (uPAR) Biomarker Activity (AID 2282998). As to conditions: BioMAP 3C HUVEC, uPAR biomarker ELISA; actives raise or lower the signal. Put shortly:
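Values derive from bidirectional curve fitting relative to DMSO, which served as baseline of activity. uPAR was measured by ELISA in human umbilical vein endothelial primary cultures 24 h after compound addition.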

A short description of test [15]: BSK_3C_VCAM1: BioMAP Diversity Plus: 3C Assay for Vascular cell adhesion molecule 1 (VCAM1) Biomarker Activity (AID 2282999). The following applies: BioMAP 3C HUVEC, VCAM1 ELISA, cytokine-stimulated; actives raise or lower the signal. Put shortly: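 HUVEC primary cells, 24 h compound exposure; VCAM-1 by ELISA; gain/loss of signal fitted bidirectionally vs DMSO baseline.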

Myc proto-oncogene protein (Homo sapiens), sequence (P01106 whole entry, looked up): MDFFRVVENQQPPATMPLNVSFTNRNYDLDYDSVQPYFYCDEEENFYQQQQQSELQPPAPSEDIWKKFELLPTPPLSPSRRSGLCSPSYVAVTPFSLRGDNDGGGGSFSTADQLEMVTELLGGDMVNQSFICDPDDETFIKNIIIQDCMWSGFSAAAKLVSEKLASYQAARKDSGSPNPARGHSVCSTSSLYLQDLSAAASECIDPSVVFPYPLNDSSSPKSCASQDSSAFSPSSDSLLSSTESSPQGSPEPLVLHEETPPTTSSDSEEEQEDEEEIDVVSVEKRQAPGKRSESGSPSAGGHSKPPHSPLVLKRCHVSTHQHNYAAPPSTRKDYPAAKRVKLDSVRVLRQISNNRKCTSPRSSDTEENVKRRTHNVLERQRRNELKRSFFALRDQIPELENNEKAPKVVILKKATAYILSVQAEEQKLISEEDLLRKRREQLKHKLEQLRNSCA
Transcriptional activator Myb (Homo sapiens), sequence (P10242 whole entry, looked up): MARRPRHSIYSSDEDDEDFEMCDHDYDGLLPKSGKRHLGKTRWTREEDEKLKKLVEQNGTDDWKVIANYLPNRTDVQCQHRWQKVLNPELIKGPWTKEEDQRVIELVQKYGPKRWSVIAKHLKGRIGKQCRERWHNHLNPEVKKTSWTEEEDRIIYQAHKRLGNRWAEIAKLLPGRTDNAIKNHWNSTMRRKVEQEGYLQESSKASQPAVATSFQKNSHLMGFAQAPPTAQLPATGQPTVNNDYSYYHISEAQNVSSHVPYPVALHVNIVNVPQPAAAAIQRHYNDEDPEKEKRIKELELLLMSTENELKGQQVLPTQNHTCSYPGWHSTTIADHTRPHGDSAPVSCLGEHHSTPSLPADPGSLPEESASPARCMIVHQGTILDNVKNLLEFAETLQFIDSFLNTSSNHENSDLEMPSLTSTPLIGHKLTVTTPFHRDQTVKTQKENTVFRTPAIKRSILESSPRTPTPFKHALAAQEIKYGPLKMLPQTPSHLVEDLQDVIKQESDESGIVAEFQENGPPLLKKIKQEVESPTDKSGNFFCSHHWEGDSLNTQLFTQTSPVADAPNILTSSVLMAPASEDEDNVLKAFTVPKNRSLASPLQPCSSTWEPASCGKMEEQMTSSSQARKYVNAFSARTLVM
Nuclear receptor subfamily 4 group A member 2 (Homo sapiens), sequence (P43354 whole entry, looked up): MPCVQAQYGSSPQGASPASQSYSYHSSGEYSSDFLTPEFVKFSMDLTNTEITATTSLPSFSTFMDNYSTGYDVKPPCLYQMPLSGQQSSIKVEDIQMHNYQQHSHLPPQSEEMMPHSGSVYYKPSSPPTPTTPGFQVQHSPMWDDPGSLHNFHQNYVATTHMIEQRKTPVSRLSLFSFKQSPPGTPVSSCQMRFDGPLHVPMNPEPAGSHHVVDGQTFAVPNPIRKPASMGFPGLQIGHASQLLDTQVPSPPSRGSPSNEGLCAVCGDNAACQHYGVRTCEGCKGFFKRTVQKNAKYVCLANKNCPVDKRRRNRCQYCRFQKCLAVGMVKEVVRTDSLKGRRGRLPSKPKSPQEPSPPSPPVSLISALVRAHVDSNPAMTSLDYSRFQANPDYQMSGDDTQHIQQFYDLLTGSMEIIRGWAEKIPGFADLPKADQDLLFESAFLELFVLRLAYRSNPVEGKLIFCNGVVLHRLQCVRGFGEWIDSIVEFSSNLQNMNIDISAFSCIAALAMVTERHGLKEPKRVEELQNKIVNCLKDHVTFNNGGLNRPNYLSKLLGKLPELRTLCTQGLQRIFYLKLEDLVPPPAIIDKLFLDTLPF
Nuclear respiratory factor 1 (Homo sapiens), sequence (Q16656 whole entry, looked up): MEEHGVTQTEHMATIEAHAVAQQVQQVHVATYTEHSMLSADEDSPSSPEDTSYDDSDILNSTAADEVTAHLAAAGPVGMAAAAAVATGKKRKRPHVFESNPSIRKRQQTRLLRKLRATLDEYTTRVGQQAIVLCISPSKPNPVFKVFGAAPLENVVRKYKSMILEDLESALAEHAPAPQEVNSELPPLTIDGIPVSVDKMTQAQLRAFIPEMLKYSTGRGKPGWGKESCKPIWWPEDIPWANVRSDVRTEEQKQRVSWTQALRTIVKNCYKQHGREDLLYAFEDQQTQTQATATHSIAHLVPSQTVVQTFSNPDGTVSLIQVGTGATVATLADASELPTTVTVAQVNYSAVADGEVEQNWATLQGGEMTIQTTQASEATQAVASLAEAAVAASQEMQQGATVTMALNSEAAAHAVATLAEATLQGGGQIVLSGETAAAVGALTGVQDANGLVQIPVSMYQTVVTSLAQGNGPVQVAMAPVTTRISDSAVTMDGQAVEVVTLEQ

As for `CCCCCCCCCCCCOC(C)=O`, the result in test [1], in [2], in [3], in test [4], in [5] and in test [6] was inactive. Further, the call in test [7], in [8], in test [9] and in [10] was inactive.

In the case of `CCCC1CCC(=O)CC1`, the call in test [1], in test [2], in test [3], in test [4], in [5] and in test [6] was inactive. Besides, the result in test [7], in test [9] and in test [10] was inactive.

On to `CC(=O)CC(C)(C)C1CCCCC1`, for which the result in test [11], in test [2], in test [4], in test [5], in test [6] and in [7] was inactive. For the same compound, the result in [9], in test [10] and in [12] was inactive.

Turning to `CC/C=C\CCCCO`, the outcome in test [11], in [2], in [3], in test [4], in test [5] and in test [6] was inactive. Further, the call in test [7], in [8], in test [9] and in [10] was inactive.

As for `CC(=O)OC(C)(C)C1CC=C(C)CC1` (stereo not given), the call in test [2], in [3], in test [4], in test [5], in test [6] and in test [7] was inactive. Further, the outcome in test [9], in test [10], in test [12] and in test [15] was inactive. For the same compound, the AC50 is 29.8 µM (active) in test [13] and 32.3 µM (active) in test [14].

`O=S(=O)(O)C(F)(F)C(F)(F)OC(F)(F)C(F)(F)F`: the outcome in test [13], in test [14] and in test [15] was inactive.

In the case of `C=CCOC(=O)/C=C\C(=O)OCC=C`, the call in test [11], in [2], in test [3], in [4], in test [5] and in [6] was inactive. Also, the result in test [7] and in test [10] was inactive. In addition, the AC50 in test [9] is 6.75 µM (active); in test [12], 156 µM (active).

`CCCCCCCCCOS(=O)(=O)O`: the outcome in [11], in [1], in test [4], in test [5], in test [6] and in test [7] was inactive. The compound was classed as inactive in test [9] and in test [10].

In the case of `CCCc1ccc(N)cc1`, the compound was classed as inactive in test [4], in test [5], in test [6], in test [7], in test [8] and in test [9]. Also, the call in test [10] and in [12] was inactive.

Turning to `CCCCCCC(O)CCOC(C)=O` (stereo not given), the outcome in test [11], in [1], in test [4], in [5], in test [6] and in test [7] was inactive. Also, the result in test [8], in test [9], in test [10] and in [12] was inactive.

For `OCC(F)(OC(F)(F)C(F)(OC(F)(F)C(F)(F)C(F)(F)F)C(F)(F)F)C(F)(F)F` (stereo not given), the result in test [13], in [14] and in test [15] was inactive. In addition, the AC50 in test [15] is 3.72 µM (active).

For the compound `c1ccc(Sc2ccccc2)cc1`, the call in test [1], in [3], in [4], in test [5], in test [6] and in [7] was inactive. Moreover, the outcome in [8], in test [9] and in test [10] was inactive. In addition, the AC50 is 33 µM (active) in test [13], 32 µM (active) in test [14] and 39.1 µM (active) in test [15].

As for `CC1=CCC(C(C)(C)O)CC1` (stereo not given), the call in test [1], in test [3], in test [4], in [5], in test [6] and in test [7] was inactive. In addition, the compound was called inactive in test [8], in test [9], in test [10] and in [12].
